Screening data: PubChem BioAssay, National Center for Advancing Translational Sciences (NCATS)
Sampled rows, rich in hits. Any-hit rate of the full collection: about 11%.
Vaccinia mCherry: inhibitors of vaccinia virus infection (mCherry reporter signal). 310,000 tested, 0.63% active. Vaccinia virus mCherry reporter infection, fluorescence. Potency, µM (top dose mostly 36.5 µM), inactives show at the top dose activity change, negative = inhibition, most hits filed as inhibitors; calls by dose curve; tested in A549 cells; also: % is scaled to controls: 0 for no effect and ±100 for the full control effect; nearly all actives have a fitted effect of over 35% in size
HCV inhibitor: HCV inhibition; 340,000 tested, 3.4% active; Huh7.5.1 HCVcc-Cre infection, luciferase reporter, 44 h; Potency, µM (series often up to 41.8 µM), for inactives: at the top dose activity change, negative = inhibition, hits mostly inhibitors; AID 651820; also: % is scaled to controls: 0 for no effect and ±100 for the full control effect
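Seed cells (1,000/well) for 4 h; treat with compound and infect with HCVcc-Cre, moi about 0.5. Incubate 44 h, then detect luciferase activity.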
Pf growth 48h: inhibits P. falciparum growth in the first generation, 48 h. P. falciparum luciferase growth in erythrocytes, 48 h. Potency, µM (titrated, usually from 28.7 µM), inactives show at the highest dose activity change, negative = inhibition, actives largely listed as inhibitors. 310,000 tested, 5.9% active; also: % is scaled to controls: 0 for no effect and ±100 for the full control effect
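A one-generation exposure of luciferase-tagged malaria parasites in RPMI 1640/Albumax erythrocyte culture, 37 C and 5% CO2. Inhibition is inferred from decreased luminescence after adding detection reagent.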
Pf growth 96h: P. falciparum growth inhibition at 96 hour, primary screen for plastid delayed-death inhibitors. P. falciparum luciferase reporter growth, 96 h. Potency, µM (top dose mostly 28.7 µM), inactives show at the top dose activity change, negative = inhibition, usual class: inhibitors. 320,000 tested, 6.9% active; also: % is scaled to controls: 0 for no effect and ±100 for the full control effect
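Luminescence readout: decreased luciferase signal marks inhibited growth of reporter-expressing P. falciparum in infected red cells (2% hematocrit, 0.05% parasitemia final), exposed to compound two generations (96 h, 37 C, 5% CO2).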
Vaccinia Venus: vaccinia inhibition (Venus reporter) | Vaccinia virus Venus reporter expression, fluorescence | Potency, µM (series often up to 36.5 µM), without a hit: at the highest dose activity change, negative = inhibition, usual class: inhibitors | 330,000 tested, 0.46% active; calls by dose curve; tested in A549 cells; also: % is scaled to controls: 0 for no effect and ±100 for the full control effect; nearly all actives have a fitted effect of over 30% in size
NS1 inh: influenza NS1 inhibition. Potency, µM (doses to about 46.1 µM), without a hit: at the top dose activity, positive = more growth. 270,000 tested, 0.4% active. AID 2326; calls by dose curve; also: actives are rising curves; nearly all actives have a fitted effect of over 50% in size
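Read-out: OD600 growth recovery of NS1-expressing budding yeast. Cells grown overnight at 30C in -URA glucose medium, washed, resuspended and diluted 1:100 in 2% galactose assay medium, pH 6.0. Same strain lacking NS1 served as positive control.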
* = called active by the depositor; i = inactive; ? = inconclusive; . = no result given; [ ] = dose if it differs, or a comment. Unless noted, calls follow the shape of the dose curve; as a rule, active = well fitted inhibition curve with a large enough effect; inconclusive = small, poorly fitted or top-dose-only effect, or another doubt; inactive = no such curve, though single readings can be large or run the other way. Potency is read from the fitted curve at half-maximal effect.

SMILES	Vaccinia mCherry	HCV inhibitor	Pf growth 48h	Pf growth 96h	Vaccinia Venus	NS1 inh
COc1ccc(CN(C)C(=O)C2CCN(C(=O)Nc3ccccc3)CC2)cc1OC	.	-8.6%	?	?	.	.
CCn1c(CNc2nc(-c3ccccc3)cs2)nnc1SCC(=O)NCc1ccccc1	.	18.7%	?	-22.7%	.	18.9%
COc1ccc(C2(CNC(=O)c3ccccc3)CCOCC2)cc1	-2.2%	14.1%	?	?	-3.4%	-3.8%
CCc1ccccc1NC1=NCC(=O)N1Cc1ccc2c(c1)OCO2	-18.5%	-16.2%	-19.4%	4.15µM*	-17.8%	-11.8%
Clc1ccc2[nH]c3c(NCC4CCCO4)ncnc3c2c1 (stereo not given)	.	.	?	166.4%	.	-15.9%
Cc1occc1-c1nnc(SCC(=O)N2CCCCC2)n1C	i	6.2%	-23.7%	26.1%	-9.4%	.
COc1ccc(OC)c(NC(=O)COC(=O)/C=C/c2c(C)nn(C3CCS(=O)(=O)C3)c2Cl)c1 (stereo not given)	.	-21.5%	?	?	-25.3%	?
O=C(Nc1ccc(C(=O)OC[C@@H]2CCCN3CCCC[C@H]23)cc1)c1cccc(Br)c1	-1.0%	11.2µM*	1.85µM*	2.62µM*	?	1.3%
CCc1nc(SCC(N)=O)c2c(=O)n(C)c(=O)n(C)c2n1	2.3%	10.2%	17.2%	21.5%	5.5%	3.0%
COc1cccc(OC)c1C(=O)NC(=S)Nc1ccc2c(c1)Cc1ccccc1-2	.	0.0%	.	-14.8%	.	1.3%
CCc1ccc(CNC(=O)CCCn2nc(C)n3ccnc3c2=O)cc1	i	6.6%	16.0%	?	-2.2%	7.3%
CC1=CC(=C(C#N)c2nc3ccccc3s2)C=C(C)N1CC1CCCO1 (stereo not given)	-23.0%	11.2µM*	?	2.94µM*	-24.8%	.
Cc1ccccc1Nc1ccc(S(=O)(=O)N2CCOCC2)cc1[N+](=O)[O-]	-21.7%	-3.2%	-5.6%	-22.0%	-12.9%	10.9%
CCN(CC)C(=O)CSc1nc2nc(C)cc(C)c2c(=O)[nH]1	-11.5%	20.4%	.	25.9%	-0.5%	7.9%
CCN1C(=O)[C@H]2[C@@H](c3ccc(-c4cccc(Cl)c4)cc3)N[C@@](C)(C(=O)OC)[C@H]2C1=O	?	5.5%	13.1µM*	?	-24.1%	.
COc1cccc(CNC(=O)C(C)n2ccc3cc(S(=O)(=O)N4CCCC4)ccc32)c1 (stereo not given)	.	?	?	?	.	-4.3%
Cc1cccc(C)c1OCC(N)C(C)C (stereo not given)	-13.9%	12.3%	7.9%	34.6%	-12.5%	-5.2%
CN(CC(=O)Nc1ccc(S(=O)(=O)N2CCCC2)cc1)CC(=O)Nc1ccc(F)c(F)c1F	-9.6%	?	10.4µM*	?	-5.8%	.
CCOC(=O)[C@H]1[C@H]2COc3ccc(Br)cc3[C@@H]2N2C(=O)CN(Cc3ccc(C)cc3)C(=O)[C@@]12C	-1.5%	-16.6%	14.7µM*	?	?	.
Cc1ccc(SCC(=O)NC2CCCCCC2)cc1	-2.2%	17.8%	65.0%	34.0%	-18.3%	-11.0%
Cc1cc(C(=O)OC(C(=O)Nc2ccc(C)c(Cl)c2)c2ccccc2)c(C)o1 (stereo not given)	-5.5%	?	10.4µM*	?	-22.5%	6.8%
COc1cc(-c2nnc3sc(C4CCCCC4)nn23)cc(OC)c1OC	?	?	8.28µM*	5.22µM*	5.62µM*	-151.6%
Oc1ccc(/C=N/Nc2ccnc3cc(Cl)ccc23)cc1O	?	?	0.657µM*	0.738µM*	-10.8%	-40.9%
COc1ccc(S(=O)(=O)N2CCOC2CNC(=O)C(=O)NCCc2ccc(OC)c(OC)c2)cc1 (stereo not given)	i	?	-7.6%	?	-19.1%	-5.8%
CCOc1cc(/C=N/N=C(N)N)ccc1OCc1ccc(Cl)cc1	-1.4%	?	1.47µM*	?	-21.1%	5.3%
SMILES	Vaccinia mCherry	HCV inhibitor	Pf growth 48h	Pf growth 96h	Vaccinia Venus	NS1 inh
CC(=O)N1CCc2c(sc3c2c(=O)n(-c2cccc(Cl)c2)c(=O)n3Cc2ccc(F)cc2Cl)C1	-20.0%	.	.	.	0.4%	.
Cc1ccc(Cl)cc1NC(=O)c1ccccc1OCC(=O)Nc1ccc(Cl)cc1	.	11.0%	?	9.28µM*	.	5.0%
Clc1cccc(N2CCN(c3nnnn3-c3ccccc3)CC2)c1	.	-22.3%	-3.7%	-1.8%	.	.
C=CCn1c(O)c(C(CC)=Nc2ccc(N(C)C)cc2)c(=O)[nH]c1=O	-4.7%	?	0.657µM*	1.65µM*	-10.4%	5.3%
O=C(CCCCCN1C(=O)c2ccccc2C1=O)NCCc1nc2ccccc2[nH]1	.	13.1%	.	?	22.2%	0.4%
CN(C(=O)CSC(=O)c1ccccc1)c1ccccc1	.	11.3%	13.6%	10.4%	.	-5.7%
CCOC(=O)c1nc(NCCc2ccccc2)sc1C	.	-17.4%	31.4%	-10.4%	.	.
Nc1c(NC(=O)CC[n+]2ccccc2)cccc1[N+](=O)[O-]	-15.6%	-2.3%	93.5%	72.9%	-16.9%	12.1%
COc1ccccc1CN(Cc1cccnc1)S(=O)(=O)c1ccc(-n2cnnn2)c(OC)c1	-19.5%	8.0%	?	8.28µM*	-8.8%	-12.3%
O=C(c1ccco1)N1CCN(Cc2ccc(Br)cc2)CC1	.	-0.2%	?	106.5%	.	-4.2%
Cc1ccc(S(=O)(=O)N2CCN(C(=O)c3n[nH]c4ccccc34)CC2)cc1	.	0.1%	2.62µM*	11.7µM*	.	.
Nc1nc(NCc2ccco2)nc(Nc2ccccc2)c1[N+](=O)[O-]	i	-4.0%	-3.4%	-23.1%	-7.5%	-3.9%
NCCc1ccc(OCc2ccccc2)c(OCc2ccccc2)c1	17.8µM*	7.94µM*	?	10.4µM*	?	.
CC(=O)Nc1ccc2c(c1)N(C(C)=O)c1ccccc1CC2	-8.3%	4.2%	?	?	-7.8%	5.7%
CCCCn1c(CCl)nc2cc(S(=O)(=O)N3CCOCC3)ccc21	-19.9%	?	.	.	-14.7%	.
COc1ccc(C(C)(C)NC(=O)C2CCC(=O)N(C3CC3)C2)cc1OC (stereo not given)	i	.	-6.7%	-17.5%	-3.0%	0.4%
COc1ccc(CCN(C)c2ccc(S(=O)(=O)N3CCCC3)cn2)cc1OC	-15.4%	-13.6%	?	21.1%[5.75 µM]	-23.7%	.
Cc1ccc(-c2[nH]ncc2CNCCc2cnn(-c3ccccc3)c2)cc1C	-28.7%	?	13.1µM*	?	-23.1%	9.5%
N#C/C(=C(/O)CN1CCCCC1)c1nc(-c2ccc(Cl)cc2)cs1	i	-15.0%	104.8%	47.1%	-17.5%	17.0%
CC(=O)N1CCc2c(sc3c2c(=O)n(-c2ccccc2)c(=O)n3Cc2ccccc2Cl)C1	-5.0%	?	?	11.7µM*	-10.2%	11.7%
Cc1cnc(Nc2nc3ccccc3o2)nc1C(=O)Nc1cccc(C(F)(F)F)c1	.	6.31µM*	?	29.2%	.	-40.4%
CCN=c1scc(-c2ccc(F)cc2)n1/N=C/c1ccccn1	-7.5%	-12.0%	139.0%	-67.5%	-8.2%	.
Nc1nc(Nc2ccccc2)nc(C(F)(F)F)n1	i	14.6%	40.4%	7.38µM*	-11.9%	-38.4%
CCOc1ccc(-c2nc(C#N)c(NCc3ccc4c(c3)OCO4)o2)cc1	?	?	21.9%	8.28µM*	-12.4%	-0.1%
